# Reference: PubChem BioAssay (Tox21)
# Records with an inconclusive call do not appear. A number with no mark means an inactive call. The source made the active and inactive calls. The call rests on the fitted dose curve; in most records, active means well fitted inhibition curve with a large enough effect in the signal ratio in the repeat runs (not every such curve was filed as active); inconclusive means weak or mixed curves, or effect the other way; inactive means no such curve, though single readings can be large or run the other way; the % refers to the signal ratio.
# Molecular target: Estrogen receptor beta (Homo sapiens) (UniProt Q92731)
# Sequence (Q92731 whole entry, looked up): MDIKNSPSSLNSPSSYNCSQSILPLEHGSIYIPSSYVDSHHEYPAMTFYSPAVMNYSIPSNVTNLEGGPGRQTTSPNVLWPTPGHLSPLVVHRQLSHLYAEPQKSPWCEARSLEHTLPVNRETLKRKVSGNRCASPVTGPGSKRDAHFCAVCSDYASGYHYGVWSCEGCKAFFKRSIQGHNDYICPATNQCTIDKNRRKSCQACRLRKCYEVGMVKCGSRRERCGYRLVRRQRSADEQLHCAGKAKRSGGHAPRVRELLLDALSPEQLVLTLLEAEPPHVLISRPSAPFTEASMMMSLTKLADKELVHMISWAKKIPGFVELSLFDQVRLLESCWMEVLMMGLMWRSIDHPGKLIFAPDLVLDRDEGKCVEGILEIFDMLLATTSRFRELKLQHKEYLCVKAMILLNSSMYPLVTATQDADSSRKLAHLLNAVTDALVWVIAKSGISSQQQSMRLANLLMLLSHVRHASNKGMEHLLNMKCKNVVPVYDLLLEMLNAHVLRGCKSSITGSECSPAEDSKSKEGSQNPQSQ
# Assay: qHTS assay to identify small molecule antagonists of the estrogen receptor beta (ER-beta) signaling pathway (AID 1259378)
# Details: ER-beta-UAS-bla HEK293T, beta-lactamase FRET ratio, 16 h; series mostly up to 92.4 µM
# Description: National Center for Advancing Translational Sciences [NCATS]
# NIH Chemical Genomics Center [NCGC]
# U.S. Environmental Protection Agency [EPA]
# National Institutes of Environmental Health Sciences [NIEHS]
# National Toxicology Program [NTP]
# U.S. Food and Drug Administration [FDA]
# Estrogen receptor (ER), a nuclear hormone receptor, plays an important role in development, metabolic homeostasis and reproduction. Two subtypes of ER, ER-alpha and ER-beta, have similar expression patterns with some uniqueness in both types. Endocrine disrupting chemicals (EDCs) and their interactions with steroid hormone receptors like ER causes disruption of normal endocrine function. To identify the compounds that inhibit ER signaling, an ER-beta-UAS-bla GripTite cell line (Life Technologies, Madison, WI, USA) containing a beta-lactamase reporter gene under the control of an UAS response element was used to screen Tox21 10K compound library.
# Tox21 Assay Protocol Summary:
# ER-beta-UAS-bla HEK293T cells were dispensed at 2,000 cells/4 uL of assay medium containing 2% charcoal stripped FBS per well into black wall/clear-bottom 1536-well plates using a Multidrop Combi (ThermoFisher Scientific, Waltham, MA) dispenser. After the assay plates were incubated at a 37C and 5% CO2 for 6 hr, 23 nL of compounds dissolved in DMSO, positive controls or DMSO only was transferred to the assay plate by a Pintool station (Kalypsys, San Diego, CA), followed by addition of 1 uL (1nM as final concentration) of 17-beta-estradiol (E2) in assay medium using a BioRAPTR FRD (Flying Reagent Dispenser, Aurora Discovery, San Diego, CA). The plates were incubated at 37C and 5% CO2 for 16 hr. Then 1 uL of LiveBLAzerTM B/G FRET substrate was added using a Flying Reagent Dispenser, the plates were incubated at room temperature for 2 hours, and fluorescence intensity was measured by an Envision plate reader (PerkinElmer, Shelton, CT).
# On the % scale 0 is the no-effect control and ±100 the full control effect.
SMILES,outcome,"activity, negative = inhibition"
CCCCCCCCCCCCCCCC/C=C/C1CC(=O)OC1=O (stereo not given),inactive,–
CCOC(=O)CN1CCCC1=O,inactive,–
COc1cc(OC)cc(OC)c1,inactive,–
CCCC(=O)CC,inactive,–
BrCCOc1ccccc1,inactive,–
C[C@@H]1CCC[C@H](C)N1CCCC(O)(c1ccccc1)c1ccccn1 (stereo not given in full),inactive,–
C/C(=N\O)c1ccc(OCC(=O)N2CCCCC2)cc1,inactive,–
Cc1nc2ccc(Cl)cc2[nH]1,inactive,–
CC(C)CC(O)Cc1ccccc1 (stereo not given),inactive,–
CCN1CCN(C(=O)N[C@@H](C(=O)N[C@@H]2C(=O)N3C(C(=O)O)=C(CSc4nnnn4C)CS[C@H]23)c2ccc(O)cc2)C(=O)C1=O,inactive,–
COc1cc(C(=O)NC2CCCNC2)cc(OC)c1OC (stereo not given),inactive,–
CCCC(=O)OC,inactive,–
C[C@@H](CN1CC(=O)NC(=O)C1)N1CC(=O)NC(=O)C1,inactive,–
CCCCC(CC)COC(=O)CC#N (stereo not given),inactive,–
Cc1ccc(N)nc1,inactive,–
CC1(C)S[C@@H]2[C@H](NC(=O)Cc3ccccc3)C(=O)N2[C@H]1C(=O)O (tested in a mixture with another compound),inactive,–
O=S(=O)(O)CC(O)CCl (stereo not given),inactive,–
CCCC(C)C(O)CC (stereo not given),inactive,–
CCCCCCCCCCCCCCBr,inactive,–
CCCCC(O)/C=C(C)/C=C/C=C/C(=O)N1CCCC1=O (stereo not given),inactive,–

SMILES,outcome,"activity, negative = inhibition"
CCCCCCC(O)CO (stereo not given),inactive,–
Cc1cc(C)c(C)c(C)c1,inactive,–
COc1cc2nc(N3CCN(C(=O)C4CCCO4)CC3)nc(N)c2cc1OC (stereo not given),inactive,–
CC(C)(C)NCC(O)COc1cccc2c1CCC(=O)N2 (stereo not given),inactive,–
CCC(C)SSC(C)CC (stereo not given),inactive,–
C/C(Cl)=C/CCl,inactive,–
CCCCC(CC)CCC(CC(C)C)OS(=O)(=O)O (stereo not given),inactive,–
Cc1cc(O)c(Cl)cc1C,inactive,–
Cc1nnc(C(=O)NC(C)(C)c2nc(C(=O)NCc3ccc(F)cc3)c(O)c(=O)n2C)o1,inactive,–
CC(O)C(CO)C(C)O (stereo not given),inactive,–
CC(=O)c1c(C)cc(C(C)(C)C)cc1C,inactive,–
COc1ccc(Cl)cc1C,inactive,–
O=C(O)CCCCCCCCCC(=O)O,inactive,–
CC[C@@]1(c2ccccc2)NC(=O)N(C)C1=O,inactive,–
c1cc2ccc3ccc4ccc5cccc6c(c1)c2c3c4c56,–,4.07% [at 3.27 µM]
CNC(=O)c1c(I)c(NC(C)=O)c(I)c(C(=O)O)c1I,inactive,–
O=C(O)COc1ccc2ccccc2c1,inactive,–
CC(C)(C)C(=O)CCc1ccc(Cl)cc1,inactive,–
CCOC(=O)c1ccc(N(C)C)cc1,inactive,–
COc1cc(S(N)(=O)=O)cc(C(=O)O)c1OC,inactive,–
